The values that follow come from PubChem BioAssay (NCI).

Molecules are shown by their SMILES. The panel holds about 83,000 compounds, 20% with a hit somewhere; the sample as a whole holds those more often.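 Plates (96-well) were seeded with cells, treated with compound at one concentration, and incubated for 48 hours before percent growth was determined.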 Values without a mark were called inactive. The source made the active and inactive calls. How the source made its calls: active means growth percent below 10; inactive means the rest.

Test systems include NCI-H23 lung; NCI-H322M lung; HOP-62 NSCLC; NCI-H460 lung; HOP-92 NSCLC; NCI-H522 lung; A549/ATCC NSCLC; 786-0 renal; COLO 205 colon; DU-145 prostate; K-562 leukemia; MALME-3M melanoma; MDA-MB-231 breast; RXF 393 renal; SF-268 CNS; SF-295 CNS; SF-539 CNS; UACC-257 melanoma; M14 melanoma; HCT-15 colon.
Experiment in all cases: NCI-60 one-dose screen, 48 h (100 = growth as untreated, 0 = no growth, -100 = all killed)
Holding throughout (conditions): 10 µM unless noted

Turning to `O=C(O)CCCN1C(=O)C2C3CCC(C3)C2C1=O` (stereo not given), the growth is 101% in the experiment on NCI-H23 lung; 107% with NCI-H322M lung; 109% in the experiment on HOP-62 NSCLC; 116% in the experiment on NCI-H460 lung; 107% with HOP-92 NSCLC; 88% in the experiment with NCI-H522 lung. Further, the growth in the experiment on A549/ATCC NSCLC is 104%; with 786-0 renal, 106%; with COLO 205 colon, 119%; in the experiment with DU-145 prostate it was 115%; with K-562 leukemia, 105%; in the experiment with MALME-3M melanoma, 96%. The growth was 130% in the experiment on MDA-MB-231 breast; 83.8% with RXF 393 renal; 107% in the experiment on SF-268 CNS; 109% with SF-295 CNS; 103% in the experiment on SF-539 CNS; 111% in the experiment on UACC-257 melanoma. The growth in the experiment with M14 melanoma is 105%; with HCT-15 colon, 103%.

`COc1cc(C(=O)NN=C2c3ccccc3-c3ccccc32)cc(OC)c1OC`: the growth with NCI-H23 lung is 62%; in the experiment on NCI-H322M lung, 54%; in the experiment with HOP-62 NSCLC it was 36.6%; in the experiment on NCI-H460 lung, 11.2%; with HOP-92 NSCLC, 42.4%; in the experiment with NCI-H522 lung, 15%. In addition, the growth is 43.6% in the experiment with A549/ATCC NSCLC; 41.9% in the experiment on 786-0 renal; 2.88% (active) in the experiment on COLO 205 colon; 49.7% in the experiment with DU-145 prostate; 13.9% with K-562 leukemia; 44.4% with MALME-3M melanoma. For the same molecule, the growth in the experiment with MDA-MB-231 breast was 49.1%; with RXF 393 renal it was 16.7%; in the experiment on SF-268 CNS, 45.1%; in the experiment with SF-295 CNS, -0.172% (active); in the experiment on SF-539 CNS, 4.99% (active); with UACC-257 melanoma, 38.1%. The growth in the experiment on M14 melanoma is 17.6%; with HCT-15 colon, 27.2%.

Turning to `COc1ccc(CCN2C(=O)CCSC2=S)cc1`, the growth in the experiment with NCI-H23 lung is 80%; in the experiment on NCI-H322M lung it was 87.6%; in the experiment with HOP-62 NSCLC, 18.6%; in the experiment with NCI-H460 lung, 77%; in the experiment on HOP-92 NSCLC, 41.9%; in the experiment with NCI-H522 lung, 11.1%. The growth was 96.6% with A549/ATCC NSCLC; 16.8% with 786-0 renal; 36.3% in the experiment on COLO 205 colon; 13.8% in the experiment with DU-145 prostate; 29.2% with K-562 leukemia; 76.7% in the experiment with MALME-3M melanoma. The growth with MDA-MB-231 breast was 59.2%; in the experiment on RXF 393 renal it was 18.7%; with SF-268 CNS, 46.2%; in the experiment on SF-295 CNS, 67.2%; in the experiment with SF-539 CNS it was 7.31% (active); in the experiment with UACC-257 melanoma, 85.4%. For the same molecule, the growth in the experiment with M14 melanoma was 61.2%; in the experiment on HCT-15 colon, 12.4%.

For the molecule `Cc1ccc(NC2=CC(=O)C(=O)c3ccccc32)c(C)c1`, the growth in the experiment on NCI-H23 lung was -25.5% (active); in the experiment on NCI-H322M lung, 57.7%; with HOP-62 NSCLC, 27.3%; with NCI-H460 lung, -56.7% (active); with HOP-92 NSCLC, 123%; in the experiment on NCI-H522 lung, 47.6%. Moreover, the growth with A549/ATCC NSCLC was 5.75% (active); in the experiment on 786-0 renal it was 99.4%; with COLO 205 colon, 85%; in the experiment on DU-145 prostate, -60.8% (active); with K-562 leukemia, 61.3%; in the experiment on MALME-3M melanoma, 62.5%. Further, the growth in the experiment with MDA-MB-231 breast was 49.5%; with RXF 393 renal, 85.5%; in the experiment with SF-268 CNS it was 63.2%; in the experiment on SF-295 CNS it was 34.6%; in the experiment on SF-539 CNS it was 48.8%; in the experiment on UACC-257 melanoma, 23.1%. For the same molecule, the growth in the experiment on M14 melanoma is -15.5% (active); in the experiment on HCT-15 colon it was 13.3%.

As to `O=Cc1cc2ccccc2nc1Nc1nccs1`, the growth in the experiment with NCI-H23 lung is 52.4%; in the experiment on NCI-H322M lung, 91.8%; in the experiment with HOP-62 NSCLC, 62.2%; in the experiment on NCI-H460 lung, 61.8%; in the experiment with HOP-92 NSCLC, 81%; with NCI-H522 lung, 83.1%. The growth was 96.9% in the experiment on A549/ATCC NSCLC; 69% in the experiment on 786-0 renal; 69.7% with COLO 205 colon; 80.3% in the experiment on DU-145 prostate; 109% with K-562 leukemia; 73.1% in the experiment on MALME-3M melanoma. Also, the growth is 68.6% with MDA-MB-231 breast; 53.2% in the experiment on RXF 393 renal; 54.8% in the experiment with SF-268 CNS; 92.9% in the experiment on SF-295 CNS; 87.3% in the experiment on SF-539 CNS; 102% in the experiment with UACC-257 melanoma. Moreover, the results for the growth in the experiment with M14 melanoma and with HCT-15 colon were 101% and 46.4%, respectively.

As for `CCn1c(SCC(=O)Nc2cc(C(F)(F)F)ccc2Cl)nc2ccccc2c1=O`, the growth is 70.9% in the experiment on NCI-H23 lung; 78.8% in the experiment with NCI-H322M lung; 64.2% in the experiment on HOP-62 NSCLC; 28.6% with NCI-H460 lung; 9.17% (active) with HOP-92 NSCLC; 50.7% in the experiment on NCI-H522 lung. In addition, the growth in the experiment with A549/ATCC NSCLC was 50.5%; in the experiment with 786-0 renal it was 56.4%; in the experiment on COLO 205 colon it was 52.6%; in the experiment with DU-145 prostate it was 38.2%; in the experiment with K-562 leukemia, -46.2% (active); with MALME-3M melanoma it was -15.6% (active). For the same molecule, the growth in the experiment with MDA-MB-231 breast is -25.6% (active); with RXF 393 renal it was 44.4%; in the experiment on SF-268 CNS, 32.6%; in the experiment with SF-295 CNS, 67.3%; in the experiment on SF-539 CNS, 69.1%; in the experiment on UACC-257 melanoma, -32% (active). The growth is -67% (active) with M14 melanoma and 36.7% in the experiment with HCT-15 colon.

As to `COCCN(C(=O)Cc1cccs1)C(C(=O)NCc1ccc(OC)cc1)c1ccc(C(C)C)cc1` (stereo not given), the growth in the experiment on NCI-H23 lung is 86.4%; in the experiment on NCI-H322M lung, 92.2%; with HOP-62 NSCLC, 97.8%; in the experiment on NCI-H460 lung it was 78.2%; in the experiment on HOP-92 NSCLC it was -3.71% (active); with NCI-H522 lung it was 80.7%. Also, the growth is 87.2% in the experiment with A549/ATCC NSCLC; 95% in the experiment on 786-0 renal; 104% in the experiment on COLO 205 colon; 63.5% with DU-145 prostate; 77% with K-562 leukemia; 72.2% in the experiment on MALME-3M melanoma. The growth in the experiment on MDA-MB-231 breast was 71.4%; in the experiment on RXF 393 renal it was 88.5%; in the experiment on SF-268 CNS, 57.8%; with SF-295 CNS, 84.3%; in the experiment with SF-539 CNS, 93.3%; in the experiment on UACC-257 melanoma it was 122%. Moreover, the growth with M14 melanoma was 106%; in the experiment on HCT-15 colon, 95.7%.

As to `CC1=C(C(=O)OCC2CCN(C(=O)OC(C)(C)C)CC2)[C@H](c2cccc(C#N)c2)C2=C(CC(C)(C)CC2=O)N1`, the growth with NCI-H23 lung was 65.7%; in the experiment on NCI-H322M lung it was 68.4%; with HOP-62 NSCLC it was 70.3%; in the experiment on NCI-H460 lung, 12.8%; in the experiment with HOP-92 NSCLC it was 86.3%; in the experiment on NCI-H522 lung, 8.74% (active). Besides, the growth was 46.1% in the experiment on A549/ATCC NSCLC; 62.8% in the experiment on 786-0 renal; 50.9% with COLO 205 colon; 52.5% in the experiment with DU-145 prostate; 24.3% in the experiment on K-562 leukemia; 66.1% in the experiment with MALME-3M melanoma. The growth in the experiment on MDA-MB-231 breast was 59.7%; with RXF 393 renal, 83.2%; in the experiment on SF-268 CNS, 52.5%; in the experiment with SF-295 CNS, 40.5%; with SF-539 CNS it was 48%; in the experiment with UACC-257 melanoma it was 70%. Further, the growth in the experiment on M14 melanoma was 50.4%; in the experiment with HCT-15 colon it was 23.7%.
